# Assay results taken from ChEMBL document CHEMBL1961873, “Compounds: GSK PKIS; Assays: Nanosyn kinase panel” (2012).
# What was measured:
# [1] = system: Proto-oncogene tyrosine-protein kinase receptor Ret (Homo sapiens), P07949 [Y791F]; settings: at 1 µM
# [2] = target: Macrophage-stimulating protein receptor (Homo sapiens) (UniProt Q04912); settings: at 0.1 µM
# [3] = target: Macrophage-stimulating protein receptor (Homo sapiens) (UniProt Q04912); settings: at 1 µM
# [4] = target: Proto-oncogene tyrosine-protein kinase ROS (Homo sapiens) (UniProt P08922); settings: at 0.1 µM
# [5] = target: Proto-oncogene tyrosine-protein kinase ROS (Homo sapiens) (UniProt P08922); settings: at 1 µM
# [6] = target: Proto-oncogene tyrosine-protein kinase Src (Homo sapiens) (UniProt P12931); settings: at 0.1 µM
# [7] = target: Proto-oncogene tyrosine-protein kinase Src (Homo sapiens) (UniProt P12931); settings: at 1 µM
# [8] = target: Tyrosine-protein kinase Srms (Homo sapiens) (UniProt Q9H3Y6); settings: at 0.1 µM
# Chain of Tyrosine-protein kinase Srms (Homo sapiens) (Q9H3Y6 whole entry): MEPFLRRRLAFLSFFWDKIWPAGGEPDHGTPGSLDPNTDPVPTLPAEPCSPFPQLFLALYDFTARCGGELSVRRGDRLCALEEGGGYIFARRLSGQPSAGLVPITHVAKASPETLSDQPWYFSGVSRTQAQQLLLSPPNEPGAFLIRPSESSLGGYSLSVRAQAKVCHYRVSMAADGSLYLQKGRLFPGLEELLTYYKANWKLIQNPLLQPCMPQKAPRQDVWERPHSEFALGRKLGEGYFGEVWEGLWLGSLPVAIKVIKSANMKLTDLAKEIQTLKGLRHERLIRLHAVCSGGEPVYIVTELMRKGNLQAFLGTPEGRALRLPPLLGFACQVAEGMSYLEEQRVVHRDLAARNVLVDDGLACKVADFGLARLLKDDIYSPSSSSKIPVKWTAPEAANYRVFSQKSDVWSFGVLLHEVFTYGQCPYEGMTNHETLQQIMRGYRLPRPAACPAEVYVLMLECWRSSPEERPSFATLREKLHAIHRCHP
# [9] = target: Tyrosine-protein kinase Srms (Homo sapiens) (UniProt Q9H3Y6); settings: at 1 µM
# [10] = target: Tyrosine-protein kinase SYK (Homo sapiens) (UniProt P43405); settings: at 0.1 µM
# [11] = target: Tyrosine-protein kinase SYK (Homo sapiens) (UniProt P43405); settings: at 1 µM
# [12] = target: T1, Tyrosine-protein kinase Tec (Homo sapiens) (UniProt P42680); settings: at 0.1 µM
# T1 sequence (whole entry): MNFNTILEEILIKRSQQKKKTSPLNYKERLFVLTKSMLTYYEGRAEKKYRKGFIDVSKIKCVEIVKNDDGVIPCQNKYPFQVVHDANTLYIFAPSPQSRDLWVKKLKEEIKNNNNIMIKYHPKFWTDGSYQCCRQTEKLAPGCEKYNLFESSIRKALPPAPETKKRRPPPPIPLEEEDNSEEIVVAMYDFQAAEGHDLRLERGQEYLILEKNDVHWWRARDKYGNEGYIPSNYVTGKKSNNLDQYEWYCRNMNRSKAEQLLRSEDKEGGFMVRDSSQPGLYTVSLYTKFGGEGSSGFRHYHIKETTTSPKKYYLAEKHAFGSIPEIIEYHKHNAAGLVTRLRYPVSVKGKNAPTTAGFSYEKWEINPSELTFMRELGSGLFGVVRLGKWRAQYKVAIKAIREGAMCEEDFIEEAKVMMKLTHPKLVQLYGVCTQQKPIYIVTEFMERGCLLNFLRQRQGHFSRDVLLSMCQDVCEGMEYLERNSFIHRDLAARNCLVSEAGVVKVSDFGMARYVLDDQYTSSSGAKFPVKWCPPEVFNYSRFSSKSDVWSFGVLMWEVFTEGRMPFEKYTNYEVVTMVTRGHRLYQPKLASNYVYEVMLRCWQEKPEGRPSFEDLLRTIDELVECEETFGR
# [13] = target: T1, Tyrosine-protein kinase Tec (Homo sapiens); settings: at 1 µM
# [14] = target: Angiopoietin-1 receptor (Homo sapiens) (UniProt Q02763); settings: at 0.1 µM
# Chain of Angiopoietin-1 receptor (Homo sapiens) (Q02763 whole entry): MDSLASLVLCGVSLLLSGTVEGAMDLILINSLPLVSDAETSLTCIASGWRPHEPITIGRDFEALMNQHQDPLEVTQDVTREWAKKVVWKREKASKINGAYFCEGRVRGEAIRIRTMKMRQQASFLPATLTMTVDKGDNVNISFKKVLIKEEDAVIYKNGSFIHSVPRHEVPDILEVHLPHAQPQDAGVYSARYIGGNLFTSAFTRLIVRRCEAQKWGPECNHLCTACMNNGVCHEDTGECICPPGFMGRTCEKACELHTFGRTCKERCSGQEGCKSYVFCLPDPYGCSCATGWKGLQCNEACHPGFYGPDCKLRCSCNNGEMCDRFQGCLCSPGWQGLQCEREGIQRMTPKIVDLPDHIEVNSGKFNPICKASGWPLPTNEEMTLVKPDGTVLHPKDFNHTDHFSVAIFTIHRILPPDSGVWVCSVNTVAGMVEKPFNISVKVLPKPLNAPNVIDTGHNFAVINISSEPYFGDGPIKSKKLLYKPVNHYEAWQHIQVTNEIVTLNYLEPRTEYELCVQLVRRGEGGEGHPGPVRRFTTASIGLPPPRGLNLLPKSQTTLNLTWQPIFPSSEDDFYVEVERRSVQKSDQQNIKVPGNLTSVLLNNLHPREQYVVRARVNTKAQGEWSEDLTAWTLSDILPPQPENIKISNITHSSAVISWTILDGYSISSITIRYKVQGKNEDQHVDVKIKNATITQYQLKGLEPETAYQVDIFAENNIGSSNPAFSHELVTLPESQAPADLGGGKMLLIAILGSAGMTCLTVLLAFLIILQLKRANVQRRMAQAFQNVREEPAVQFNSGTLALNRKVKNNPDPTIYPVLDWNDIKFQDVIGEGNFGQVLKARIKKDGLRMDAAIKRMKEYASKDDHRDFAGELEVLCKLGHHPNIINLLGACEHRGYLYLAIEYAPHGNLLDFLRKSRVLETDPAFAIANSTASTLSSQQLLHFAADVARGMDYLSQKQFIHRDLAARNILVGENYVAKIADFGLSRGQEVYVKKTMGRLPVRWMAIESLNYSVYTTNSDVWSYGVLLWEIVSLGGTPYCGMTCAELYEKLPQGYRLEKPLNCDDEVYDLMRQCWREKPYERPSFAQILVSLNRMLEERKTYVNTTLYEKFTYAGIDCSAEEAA
# [15] = target: Angiopoietin-1 receptor (Homo sapiens) (UniProt Q02763); settings: at 1 µM
# [16] = target: T2, Non-receptor tyrosine-protein kinase TNK1 (Homo sapiens) (UniProt Q13470); settings: at 0.1 µM
# T2 sequence (whole entry): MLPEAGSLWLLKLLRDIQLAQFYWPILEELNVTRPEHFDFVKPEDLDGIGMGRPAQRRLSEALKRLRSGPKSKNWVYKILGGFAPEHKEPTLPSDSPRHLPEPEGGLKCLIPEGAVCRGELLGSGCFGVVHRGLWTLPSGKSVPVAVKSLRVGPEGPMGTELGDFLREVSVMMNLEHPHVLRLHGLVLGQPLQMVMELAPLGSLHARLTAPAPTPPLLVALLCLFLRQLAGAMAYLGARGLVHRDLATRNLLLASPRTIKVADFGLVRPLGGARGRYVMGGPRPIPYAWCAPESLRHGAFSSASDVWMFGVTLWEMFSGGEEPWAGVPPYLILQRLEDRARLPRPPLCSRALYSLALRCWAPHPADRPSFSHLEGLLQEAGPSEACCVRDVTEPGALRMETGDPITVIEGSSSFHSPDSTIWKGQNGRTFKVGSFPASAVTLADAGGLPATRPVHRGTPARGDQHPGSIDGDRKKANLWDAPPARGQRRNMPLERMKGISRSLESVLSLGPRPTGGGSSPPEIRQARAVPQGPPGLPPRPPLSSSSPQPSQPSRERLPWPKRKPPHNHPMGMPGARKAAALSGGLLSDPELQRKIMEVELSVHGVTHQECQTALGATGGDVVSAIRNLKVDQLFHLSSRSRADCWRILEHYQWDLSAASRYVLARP
# [17] = target: T2, Non-receptor tyrosine-protein kinase TNK1 (Homo sapiens); settings: at 1 µM
# [18] = target: Activated CDC42 kinase 1 (Homo sapiens) (UniProt Q07912); settings: at 0.1 µM
# Chain of Activated CDC42 kinase 1 (Homo sapiens) (Q07912 whole entry, looked up): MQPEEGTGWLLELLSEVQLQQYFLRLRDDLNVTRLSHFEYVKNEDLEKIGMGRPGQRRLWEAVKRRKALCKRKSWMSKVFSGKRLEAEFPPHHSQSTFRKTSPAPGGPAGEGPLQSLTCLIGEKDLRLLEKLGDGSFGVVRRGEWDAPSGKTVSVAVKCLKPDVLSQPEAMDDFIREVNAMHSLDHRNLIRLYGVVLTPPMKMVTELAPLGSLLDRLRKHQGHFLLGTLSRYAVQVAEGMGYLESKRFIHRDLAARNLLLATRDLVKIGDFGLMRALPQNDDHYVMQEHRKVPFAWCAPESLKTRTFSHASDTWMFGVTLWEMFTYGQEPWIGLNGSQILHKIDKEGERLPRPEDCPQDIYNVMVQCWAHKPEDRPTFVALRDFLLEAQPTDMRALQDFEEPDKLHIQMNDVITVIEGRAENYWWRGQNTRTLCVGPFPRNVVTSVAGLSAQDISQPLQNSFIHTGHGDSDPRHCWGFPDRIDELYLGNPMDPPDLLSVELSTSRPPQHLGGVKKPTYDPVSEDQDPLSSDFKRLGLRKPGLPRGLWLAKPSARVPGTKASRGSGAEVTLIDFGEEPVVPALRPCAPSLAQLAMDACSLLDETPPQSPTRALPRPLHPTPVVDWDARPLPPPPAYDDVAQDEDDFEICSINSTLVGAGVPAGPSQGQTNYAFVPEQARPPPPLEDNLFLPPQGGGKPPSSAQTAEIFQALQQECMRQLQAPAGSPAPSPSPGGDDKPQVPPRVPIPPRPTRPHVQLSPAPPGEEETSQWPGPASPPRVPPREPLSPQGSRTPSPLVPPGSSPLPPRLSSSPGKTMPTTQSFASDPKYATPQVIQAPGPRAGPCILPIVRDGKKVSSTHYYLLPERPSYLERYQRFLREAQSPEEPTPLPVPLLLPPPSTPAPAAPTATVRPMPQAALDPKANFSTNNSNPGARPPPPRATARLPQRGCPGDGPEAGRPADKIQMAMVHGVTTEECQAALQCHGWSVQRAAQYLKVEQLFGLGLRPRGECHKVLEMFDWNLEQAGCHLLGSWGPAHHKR
# [19] = target: Activated CDC42 kinase 1 (Homo sapiens) (UniProt Q07912); settings: at 1 µM
# [20] = target: High affinity nerve growth factor receptor (Homo sapiens) (UniProt P04629); settings: at 0.1 µM;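 further: each value is a mean of replicate percent inhibition readings against TRKA kinase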
# Chain of High affinity nerve growth factor receptor (Homo sapiens) (P04629 33-796 limits assumed): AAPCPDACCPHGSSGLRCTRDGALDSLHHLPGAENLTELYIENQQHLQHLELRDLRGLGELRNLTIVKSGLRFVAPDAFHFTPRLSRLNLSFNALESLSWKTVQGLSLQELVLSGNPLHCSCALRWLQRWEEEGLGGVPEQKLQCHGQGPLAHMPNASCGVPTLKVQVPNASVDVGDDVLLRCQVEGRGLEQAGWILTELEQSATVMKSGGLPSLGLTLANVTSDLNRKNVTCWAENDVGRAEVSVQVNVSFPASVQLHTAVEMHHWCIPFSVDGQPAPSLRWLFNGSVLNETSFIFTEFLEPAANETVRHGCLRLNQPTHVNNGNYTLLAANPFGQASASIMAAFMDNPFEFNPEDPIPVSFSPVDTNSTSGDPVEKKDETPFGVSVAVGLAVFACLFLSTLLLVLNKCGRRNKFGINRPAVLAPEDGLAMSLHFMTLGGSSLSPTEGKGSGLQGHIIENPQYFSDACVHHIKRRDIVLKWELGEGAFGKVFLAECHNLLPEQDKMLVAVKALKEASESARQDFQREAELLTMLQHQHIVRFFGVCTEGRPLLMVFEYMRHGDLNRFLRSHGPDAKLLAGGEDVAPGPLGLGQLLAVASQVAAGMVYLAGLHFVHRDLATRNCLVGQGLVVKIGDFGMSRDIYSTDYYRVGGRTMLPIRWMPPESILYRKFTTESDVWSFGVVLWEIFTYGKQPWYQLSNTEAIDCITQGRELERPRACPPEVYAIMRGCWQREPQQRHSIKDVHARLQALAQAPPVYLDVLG
# Chain of Macrophage-stimulating protein receptor (Homo sapiens) (Q04912 25-304 limits assumed): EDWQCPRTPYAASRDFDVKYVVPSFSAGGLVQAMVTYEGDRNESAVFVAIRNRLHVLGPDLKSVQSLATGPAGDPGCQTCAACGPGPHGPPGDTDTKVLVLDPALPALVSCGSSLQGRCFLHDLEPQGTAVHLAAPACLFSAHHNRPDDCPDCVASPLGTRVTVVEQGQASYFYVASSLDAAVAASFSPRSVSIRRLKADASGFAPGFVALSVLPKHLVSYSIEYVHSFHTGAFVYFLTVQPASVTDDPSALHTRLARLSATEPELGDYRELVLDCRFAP
# Chain of Macrophage-stimulating protein receptor (Homo sapiens) (Q04912 310-1400 limits assumed): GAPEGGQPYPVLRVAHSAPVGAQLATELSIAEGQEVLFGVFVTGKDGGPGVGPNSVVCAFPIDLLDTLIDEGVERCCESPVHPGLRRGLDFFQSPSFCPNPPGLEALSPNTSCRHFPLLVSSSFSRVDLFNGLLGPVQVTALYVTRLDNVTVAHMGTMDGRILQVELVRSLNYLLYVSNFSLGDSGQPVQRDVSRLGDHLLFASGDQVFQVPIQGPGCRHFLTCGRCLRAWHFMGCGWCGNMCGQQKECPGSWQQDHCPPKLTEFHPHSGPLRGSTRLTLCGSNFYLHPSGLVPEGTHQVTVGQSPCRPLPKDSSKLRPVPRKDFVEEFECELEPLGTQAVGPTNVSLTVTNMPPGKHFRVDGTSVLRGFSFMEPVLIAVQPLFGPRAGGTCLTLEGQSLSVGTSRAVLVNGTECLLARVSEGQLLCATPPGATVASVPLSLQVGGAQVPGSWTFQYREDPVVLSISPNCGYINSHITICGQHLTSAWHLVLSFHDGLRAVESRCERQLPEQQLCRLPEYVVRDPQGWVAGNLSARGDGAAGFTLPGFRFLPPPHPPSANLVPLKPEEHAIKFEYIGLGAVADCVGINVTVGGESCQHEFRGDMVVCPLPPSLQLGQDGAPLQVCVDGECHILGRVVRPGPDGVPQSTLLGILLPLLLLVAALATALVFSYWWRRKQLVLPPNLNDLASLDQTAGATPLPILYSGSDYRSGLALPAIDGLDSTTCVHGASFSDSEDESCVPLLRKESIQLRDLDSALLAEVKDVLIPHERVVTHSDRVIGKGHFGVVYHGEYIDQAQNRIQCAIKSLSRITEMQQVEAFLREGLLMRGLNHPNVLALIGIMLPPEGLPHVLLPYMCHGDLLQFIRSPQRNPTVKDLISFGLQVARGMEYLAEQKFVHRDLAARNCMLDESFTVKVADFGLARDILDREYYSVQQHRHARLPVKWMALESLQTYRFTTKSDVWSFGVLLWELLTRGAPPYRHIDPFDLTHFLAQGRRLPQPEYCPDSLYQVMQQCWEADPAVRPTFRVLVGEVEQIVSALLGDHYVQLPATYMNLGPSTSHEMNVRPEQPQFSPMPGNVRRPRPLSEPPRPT
SMILES,inhibition [1] [%],inhibition [2] [%],inhibition [3] [%],inhibition [4] [%],inhibition [5] [%],inhibition [6] [%],inhibition [7] [%],inhibition [8] [%],inhibition [9] [%],inhibition [10] [%],inhibition [11] [%],inhibition [12] [%],inhibition [13] [%],inhibition [14] [%],inhibition [15] [%],inhibition [16] [%],inhibition [17] [%],inhibition [18] [%],inhibition [19] [%],inhibition [20] [%]
CC1(C)CC(n2cnc(-c3ccc(F)cc3)c2-c2ccnc(N)n2)CC(C)(C)N1,1.67,2.97,5.62,5.01,7.73,-1.43,5.26,0.52,-1.76,-1.03,0.92,1.41,-0.41,1.61,3.96,-0.43,-1.61,-0.24,0.43,6.46
FC(F)(F)CNc1nccc(-c2cnn3ncccc23)n1,2.92,1.76,-1.8,-0.19,2.27,3.96,3.98,-5.51,-3.04,-0.18,-3.33,0.22,2.62,1.95,3.61,0.51,4.99,0.71,-0.17,-0.41
Cc1ccc(-c2cc3c(NC(=O)C4CC4)ncnc3o2)cc1,12.9,-0.25,11.4,11.1,16.3,1.85,24.4,-1.85,-5.36,-5.27,-1.6,5.2,13.1,3.09,4.4,3.37,6.56,1.58,4.37,4.74
NC(=O)c1ccc2c(-c3ccnc(NCCCO)n3)c(-c3ccc(F)cc3)nn2c1,19.4,2.03,9.13,8.51,10.6,0.24,12.9,15,4.79,-5.36,-0.6,5.81,16.1,5.27,6.83,4.67,2.83,0.88,5,3.75
O=C(O[C@H]1CN[C@H](C#Cc2cc3ncnc(Nc4ccc5c(cnn5Cc5ccccc5)c4)c3s2)C1)N1CCOCC1,8.34,0.29,2.37,1.38,-0.29,0.01,-0.98,-0.4,2.01,0.27,0.67,2.33,2.89,0.41,5.18,0.45,9.52,-0.92,-1.03,-1.24
CNC(=O)c1cncc(/C=C/c2ccccc2C)c1,12.3,1.43,5.25,4.35,5.86,8.47,13.7,1.18,0.97,-0.75,-0.24,6.1,16.4,1.59,-0.24,3.86,20.7,1.54,8.09,3.97
N#Cc1cccc(Nc2ncc(-c3ccccc3)o2)c1,10.8,-0.08,-1.06,2.33,3.19,6.64,19.9,2.21,2.55,1.05,-0.14,1.29,2.29,0.48,2.45,2.36,15.4,0.46,0.86,-0.7
NS(=O)(=O)c1cccc(N/C=C2\C(=O)Nc3ccccc32)c1,34.3,-4.07,7.57,5.69,9.87,1.93,12.9,-0.1,-1.56,-6.93,-1.66,4.94,7.41,4.12,8.33,3.06,5.85,0.36,1.26,4.69
CS(=O)(=O)CCNCc1ccc(-c2ccc3ncnc(Nc4ccc(OCc5ccccc5)cc4)c3c2)o1,9.58,2.59,3.8,1.11,8.89,9.13,12.5,-0.68,2.59,1.7,-0.71,1.49,7.43,1.24,4.15,3.51,16.6,1.73,2.69,1.91
CS(=O)(=O)CCNCc1ccoc1-c1ccc2ncnc(Nc3ccc(OCc4ccccc4)cc3)c2c1,9.63,1.78,-1.8,0.39,2,3.56,4.6,-1.68,-0.79,-2.93,0.23,0.03,3.04,1.86,4.86,1.08,5.74,0.06,0.6,1.31
CS(=O)(=O)CCNCc1ccc(-c2ccc3ncnc(Nc4ccc(OCc5cccc(C(F)(F)F)c5)cc4)c3c2)o1,6.5,-1.41,3.05,6.2,8.72,9.03,15.8,-3.48,-3.22,-1.19,-0.03,6.62,4.52,3.37,4.84,0.64,5.33,0.49,0.96,2.16
CCCNc1cccc(-n2ncc3c(N/N=C/c4ccncc4)ncnc32)c1,65.2,11.7,57.9,6.09,33.4,19.5,81.8,4.26,7.86,3.8,-2.86,2.52,7.76,8.93,36.2,9.78,48,0.38,3.51,-0.62
CN1CCC(n2cnc(-c3ccc(F)cc3)c2-c2ccnc(NCCO)n2)CC1,15.2,-0.99,-1.06,6.65,2.72,2.31,7.94,-0.64,-0.42,-2.08,-1.12,6.05,5.09,1.8,3.36,4.89,10.8,1.7,2.83,2.11
